PubChem BioAssay (Tox21)
Inconclusive results are not listed. The source made the active and inactive calls. Calls come from the whole dose curve; as a rule, active = well fitted inhibition curve with a large enough effect in the repeat runs; inconclusive = weak or mixed curves, or effect the other way; inactive = no such curve, though single readings can be large or run the other way.

Assay: qHTS assay to identify small molecule antagonists of the retinoic acid receptor (RAR) signaling pathway (AID 1159552; note: nearly all actives have a fitted effect of over 50% in size)
Conditions: C3RL4 RARE luciferase reporter, retinol-stimulated, 6 h; series mostly up to 92.4 µM; activity, negative = inhibition: at the top concentration
From the text: National Center for Advancing Translational Sciences [NCATS]
NIH Chemical Genomics Center [NCGC]
U.S. Environmental Protection Agency [EPA]
National Institutes of Environmental Health Sciences [NIEHS]
National Toxicology Program [NTP]
U.S. Food and Drug Administration [FDA]
All-trans Retinoic acid (atRA) is the potent natural metabolite of retinol and plays an important role in normal embryonic development and maintenance of cellular phenotype in adult animals. atRA is the activating ligand for the retinoic acid receptors (RARs) which form heterodimers with retinoid X receptors (RXRs) on the retinoic acid response element (RARE). Through activation of the RAR/RXRs nuclear receptors, atRA regulates the transcription of a large number of protein-coding genes and regulatory RNAs. Intracellular levels of atRA are controlled by the retinol signaling pathway (RSP) that regulates the biosynthesis and catabolism of atRA to maintain physiological levels. Chemicals that interfere with the RSP can cause abnormal intracellular levels of atRA and therefore are potential developmental toxicants. To assess compounds for the potential adverse effect on embryonic development through interfering with retinol signaling, a cell-based RARE luciferase reporter gene assay was used. C3RL4 cell line (OARSA/CFSAN/FDA, Laurel, MD) was used to screen Tox21 10K compound library for identifying inhibitors of the RSP.
Tox21 Assay Protocol Summary:
C3RL4 cells were seeded at 1,000/well in 4 uL of assay medium into white solid 1,536-well tissue culture plates (Greiner Bio-One North America Inc. Monroe, NC) using a Multidrop Combi (Thermo Scientific, Waltham, MA) dispenser. After incubation at 37 C and 5% CO2 for an overnight, 23 nL of compounds dissolved in DMSO, positive control or DMSO only were transferred by a Pintool station (Kalypsys, San Diego, CA). One ul of 1 uM (final concentration) of Retinol was added right after the compound addition by using a Flying Reagent Dispenser (FRD) (Aurora Discovery, San Diego, CA). After 6 hr incubation at 37 C and 5% CO2, 5 uL of Amplite Luciferase reagent (AAT Bioquest Inc. Sunnyvale, CA) was added to each assay plate using an FRD. Luminescence was quantified on a ViewLux plate reader (PerkinElmer, Waltham, MA) after 30 min incubation at room temperature.
% is set by controls: 0 for no effect and ±100 for the full control effect.

SMILES | activity, negative = inhibition
Cc1ccsc1C(=CCCN1CCC[C@@H](C(=O)O)C1)c1sccc1C | -6.58% [at 42.5 µM] (inactive)
COC(C)CCO (stereo not given) | 5.81% (inactive)
C=O | 14.9% (inactive)
O=C1CCN(c2ccccc2)N1 | 30% (inactive)
CN1C(=O)CC(c2ccccc2)C1=O (stereo not given) | 30% [at 42.5 µM] (inactive)
CC(C)S | 13.6% (inactive)
O=C1CCCCC1C1CCCCC1 (stereo not given) | 1.99% (inactive)
FC(F)(F)c1ccccc1 | -10.5% (inactive)
CN(CC1(C)CCCO1)S(=O)(=O)c1ccc(Cl)c(S(N)(=O)=O)c1 (stereo not given) | 3.15% [at 42.5 µM] (inactive)
CC(C)(C)c1cccc(O)c1 | -5.76% (inactive)
CCCCNCCCC | 43.5% (inactive)
Oc1ccccc1F | -7.13% (inactive)
CC/C=C\CCOC(=O)CCCCC | 0.366% (inactive)
CCNCCO | 11.2% (inactive)
CCOc1ccccc1N | -3% (inactive)
Nc1ccc2ccccc2c1S(=O)(=O)O | 131% (inactive)
N#Cc1ccc(C(c2ccc(C#N)cc2)n2cncn2)cc1 | 5.84% [at 42.5 µM] (inactive)
OCCN1CCN(CCO)CC1 | 48% (inactive)
c1ccc(CN(CC2=NCCN2)c2ccccc2)cc1 | -4.37% [at 42.5 µM] (inactive)
CC(C)Nc1nc(N)nc(Cl)n1 | -2.39% (inactive)

SMILES | activity, negative = inhibition
CC1(C)S[C@@H]2[C@H](NC(=O)C(C(=O)O)c3ccccc3)C(=O)N2[C@H]1C(=O)O (stereo not given in full) | -3.4% [at 42.5 µM] (inactive)
O=C1N(c2ccccc2)c2ccccc2C1(Cc1ccncc1)Cc1ccncc1 | -18.9% [at 42.5 µM] (inactive)
O=C1CCC(C2CCCCC2)CC1 | 6.54% (inactive)
NC(=O)Cc1cccc(C(=O)c2ccccc2)c1N | 6.66% [at 42.5 µM] (inactive)
CC(C)(C)c1ccc(OC(=O)c2ccccc2O)cc1 | 82.9% (inactive)
Cc1cc2nc(N)sc2cc1C | 178% (inactive)
CCOC(=O)[C@H](CCc1ccccc1)N[C@@H](C)C(=O)N1Cc2cc(OC)c(OC)cc2C[C@H]1C(=O)O | 3.35% [at 42.5 µM] (inactive)
CCCCCCCOC(=O)CCC | 3.74% (inactive)
Cc1cn([C@@H]2O[C@H](CO)[C@@H](O)[C@@H]2F)c(=O)[nH]c1=O | -6.51% [at 42.5 µM] (inactive)
CCCCOc1cc(C(=O)NCCN(CC)CC)c2ccccc2n1 | -21.4% [at 42.5 µM] (inactive)
CN1CCN(c2c(F)cc3c(=O)c(C(=O)O)cn4c3c2SCC4)CC1 | -7.51% [at 42.5 µM] (inactive)
ClC(Cl)Cl | -32.5% (inactive)
O=[N+]([O-])c1nccn1CO[C@@H](CO)[C@H](O)CO | -1.36% [at 42.5 µM] (inactive)
NC(=O)NS(=O)(=O)c1ccc(Cl)cc1 | -5.03% [at 42.5 µM] (inactive)
O=C(O)[C@@H]1CSCN1 | 1.46% [at 42.5 µM] (inactive)
C=CC1CO1 (stereo not given) | 9.48% (inactive)
C=Cc1ccccc1 | -3.25% (inactive)
NCCC(O)(P(=O)(O)O)P(=O)(O)O | 1.86% [at 42.5 µM] (inactive)
Cc1onc(-c2ccccc2)c1C(=O)Cl | 3.46% [at 42.5 µM] (inactive)
CC(C)=CCC[C@](C)(O)[C@@H]1CC=C(C)CC1 | -5.53% (inactive)
